# Measured values reported in PubChem BioAssay (EPA / NIEHS).
# Where “and” joins values, the source holds several entries; their conditions need not be identical. Equal values may be shown once. A structure can be active in one record and inactive in another. Calls of active or inactive are those of the source. How the source made its calls: active means hit-call score of the fitted dose curve at least 0.9, where 1 is the maximum; inactive means score below 0.9.
# How the values were obtained:
# [1] = read-out: Interleukin-8 (IL8), CXCL8 (gene 3576); assay: BSK_KF3CT_IL8: BioMAP Diversity Plus: KF3CT Assay for Interleukin-8 (IL8) Biomarker Activity (AID 2284254); settings: primary human keratinocytes with fibroblasts
# Summary of the method: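 Human keratinocyte/foreskin fibroblast co-culture dosed 24 h; IL-8 measured by ELISA relative to DMSO. Parallel cultures stained with SRB for total protein to flag cytotoxicity.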
# [2] = read-out: Macrophage Inflammatory Protein-1 Alpha (MIP1a), CCL3 (gene 6348); assay: BSK_IMphg_MIP1a: BioMAP Diversity Plus: IMphg Assay for Macrophage Inflammatory Protein-1 Alpha (MIP1a) Biomarker Activity (AID 2284255); settings: primary human endothelial cells with macrophages
# Summary of the method: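 Co-culture of human venular endothelial cells and macrophages exposed to compounds for 24 h; MIP-1a measured by ELISA relative to DMSO. Cytotoxicity assessed in parallel cultures by sulforhodamine B total-protein staining at 560 nm.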
# [3] = read-out: Plasminogen activator inhibitor-1 (PAI1), SERPINE1 (gene 5054); assay: BSK_MyoF_PAI1: BioMAP Diversity Plus: MyoF Assay for Plasminogen activator inhibitor-1 (PAI1) Biomarker Activity (AID 2284256); settings: primary human lung fibroblasts;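 on outcome: PAI-1 read 24 h after compound addition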
# Summary of the method: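 Primary human lung fibroblasts treated with chemical for 24 h; PAI-1 levels quantified by ELISA relative to DMSO. Cytotoxicity was assessed in parallel cultures by SRB total-protein staining (0.1% SRB after 10% TCA fixation, 560 nm).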
# [4] = read-out: CD69, CD69 (gene 969); assay: BSK_IMphg_CD69: BioMAP Diversity Plus: IMphg Assay for CD69 Biomarker Activity (AID 2284257); settings: primary human endothelial cells with macrophages
# Summary of the method: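 Human venular endothelial cells co-cultured with macrophages; CD69 quantified by ELISA 24 h after compound addition. Activity fitted in the positive direction relative to DMSO baseline; cytotoxicity tracked in parallel cultures via SRB total-protein staining.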
# [5] = read-out: Eotaxin 3, CCL26 (gene 10344); assay: BSK_BF4T_Eotaxin3: BioMAP Diversity Plus: BF4T Assay for Eotaxin 3 Biomarker Activity (AID 2284258); settings: primary human bronchial epithelial cells with fibroblasts
# Summary of the method: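 Co-culture of human bronchial epithelial cells and dermal fibroblasts, exposed to chemicals for 24 h versus DMSO. Eotaxin-3 quantified by ELISA; cytotoxicity checked in parallel cultures by sulforhodamine B total-protein staining.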
# [6] = read-out: Monocyte Chemoattractant Protein-1 (MCP1), CCL2 (gene 6347); assay: BSK_BF4T_MCP1: BioMAP Diversity Plus: BF4T Assay for Monocyte Chemoattractant Protein-1 (MCP1) Biomarker Activity (AID 2284259); settings: primary human bronchial epithelial cells with fibroblasts
# Summary of the method: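 Co-culture of bronchial epithelial cells and dermal fibroblasts dosed with chemical; MCP-1 measured by ELISA 24 h later. Activity fitted in positive direction versus DMSO; cytotoxicity checked by SRB staining in parallel cultures.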
# [7] = read-out: Interleukin-8 (IL8), CXCL8 (gene 3576); assay: BSK_MyoF_IL8: BioMAP Diversity Plus: MyoF Assay for Interleukin-8 (IL8) Biomarker Activity (AID 2284261); settings: primary human lung fibroblasts
# Summary of the method: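 Human lung fibroblast (MyoF system) cultures dosed for 24 h, then IL-8 measured by ELISA. Response taken relative to DMSO; parallel SRB total-protein staining for cytotoxicity.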
# [8] = read-out: CD90, THY1 (gene 7070); assay: BSK_BF4T_CD90: BioMAP Diversity Plus: BF4T Assay for CD90 Biomarker Activity (AID 2284262); settings: primary human bronchial epithelial cells with fibroblasts
# Summary of the method: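 Co-culture of human bronchial epithelial cells and dermal fibroblasts, 24 h compound exposure. Cell-surface CD90 measured by ELISA relative to DMSO; parallel SRB total-protein staining for cytotoxicity.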
# [9] = read-out: Interleukin-8 (IL8), CXCL8 (gene 3576); assay: BSK_BF4T_IL8: BioMAP Diversity Plus: BF4T Assay for Interleukin-8 (IL8) Biomarker Activity (AID 2284263); settings: primary human bronchial epithelial cells with fibroblasts
# Summary of the method: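 Human bronchial epithelial cells with dermal fibroblasts co-culture; IL-8 measured by ELISA 24 hours after dosing, fitted vs DMSO. Cytotoxicity tracked in parallel cultures by SRB total-protein staining.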
# [10] = read-out: Interleukin-1 alpha (IL1a), IL1A (gene 3552); assay: BSK_BF4T_IL1a: BioMAP Diversity Plus: BF4T Assay for Interleukin-1 alpha (IL1a) Biomarker Activity (AID 2284264); settings: primary human bronchial epithelial cells with fibroblasts
# Summary of the method: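 Human bronchial epithelial cells co-cultured with dermal fibroblasts, dosed and read at 24 h. Secreted/surface IL-1α quantified by ELISA; gain-of-signal fitted relative to DMSO baseline. Parallel SRB total-protein staining tracked cytotoxicity.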
# [11] = read-out: Decorin, DCN (gene 1634); assay: BSK_MyoF_Decorin: BioMAP Diversity Plus: MyoF Assay for Decorin Biomarker Activity (AID 2284265); settings: primary human lung fibroblasts
# Summary of the method: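 Human lung fibroblast cultures were dosed for 24 h, and decorin was then measured by ELISA. Parallel cultures were stained with sulforhodamine B for total protein as a cytotoxicity check. Gain of signal was fitted relative to DMSO.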
# [12] = read-out: KRT18 (gene 3875); assay: BSK_BF4T_Keratin818: BioMAP Diversity Plus: BF4T Assay for Keratin 818 Biomarker Activity (AID 2284266); settings: primary human bronchial epithelial cells with fibroblasts
# Summary of the method: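 Co-culture of human bronchial epithelial cells and dermal fibroblasts, chemical exposure 24 h. Keratin 8/18 measured by ELISA; positive-direction fit vs DMSO. SRB total protein run in parallel cultures for cytotoxicity.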
# [13] = BSK_MyoF_SRB: Viability Assessment in the BioMAP Diversity Plus: MyoF Assay (AID 2284267); settings: primary human lung fibroblasts;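 further: total protein by SRB absorbance in parallel cultures as cytotoxicity measure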
# Summary of the method: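 Human lung fibroblasts dosed with chemical and assessed 24 h later for overt cytotoxicity in parallel cultures. Total protein quantified by sulforhodamine B staining (0.1% SRB after 10% TCA fixation), read at 560 nm, analysed in positive direction versus DMSO baseline.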
# [14] = read-out: Matrix Metallopeptidase 1 (MMP1), MMP1 (gene 4312); assay: BSK_MyoF_MMP1: BioMAP Diversity Plus: MyoF Assay for Matrix Metallopeptidase 1 (MMP1) Biomarker Activity (AID 2284268); settings: primary human lung fibroblasts
# Summary of the method: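 Human lung fibroblast primary cells; MMP1 measured by ELISA 24 h after dosing, fitted in the positive direction relative to DMSO. Parallel SRB staining (0.1%, after 10% TCA fixation, 560 nm) assesses overt cytotoxicity.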
# [15] = read-out: TIMP metallopeptidase inhibitor 1 (TIMP1), TIMP1 (gene 7076); assay: BSK_MyoF_TIMP1: BioMAP Diversity Plus: MyoF Assay for TIMP metallopeptidase inhibitor 1 (TIMP1) Biomarker Activity (AID 2284269); settings: primary human lung fibroblasts
# Summary of the method: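 ELISA quantified TIMP-1 levels after 24 h dosing of primary human lung fibroblasts, with DMSO as baseline. Parallel SRB total protein staining (0.1% SRB after TCA fixation, 560 nm) flagged overt cytotoxicity.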
# [16] = read-out: Matrix Metallopeptidase 1 (MMP1), MMP1 (gene 4312); assay: BSK_BF4T_MMP1: BioMAP Diversity Plus: BF4T Assay for Matrix Metallopeptidase 1 (MMP1) Biomarker Activity (AID 2284270); settings: primary human bronchial epithelial cells with fibroblasts
# Summary of the method: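 Co-culture of human bronchial epithelial cells and dermal fibroblasts; MMP-1 levels measured by ELISA 24 hours after chemical dosing, relative to DMSO. Cytotoxicity checked in parallel cultures by SRB total-protein staining.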
# [17] = read-out: Matrix Metallopeptidase 3 (MMP3), MMP3 (gene 4314); assay: BSK_BF4T_MMP3: BioMAP Diversity Plus: BF4T Assay for Matrix Metallopeptidase 3 (MMP3) Biomarker Activity (AID 2284271); settings: primary human bronchial epithelial cells with fibroblasts
# Summary of the method: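 Co-culture of human bronchial epithelial cells and dermal fibroblasts dosed 24 h; MMP-3 measured by ELISA, positive-direction fit versus DMSO. Cytotoxicity tracked by SRB total-protein staining (560 nm) in parallel cultures.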
# [18] = read-out: Tissue plasminogen activator (tPA), PLAT (gene 5327); assay: BSK_BF4T_tPA: BioMAP Diversity Plus: BF4T Assay for Tissue plasminogen activator (tPA) Biomarker Activity (AID 2284272); settings: primary human bronchial epithelial cells with fibroblasts
# Summary of the method: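 tPA level quantified by ELISA at 24 h post-treatment in bronchial epithelial/dermal fibroblast co-cultures, gain of signal scored against DMSO baseline. Parallel cultures stained with 0.1% SRB (560 nm) to flag overt cytotoxicity.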
# [19] = read-out: Intercellular Adhesion Molecule 1 (ICAM1), ICAM1 (gene 3383); assay: BSK_BF4T_ICAM1: BioMAP Diversity Plus: BF4T Assay for Intercellular Adhesion Molecule 1 (ICAM1) Biomarker Activity (AID 2284260); settings: primary human bronchial epithelial cells with fibroblasts
# Summary of the method: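 Co-culture of human bronchial epithelial cells and dermal fibroblasts exposed 24 h to chemical; cell-surface ICAM-1 quantified by ELISA. Parallel SRB total-protein staining assessed cytotoxicity; activity fitted relative to DMSO.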
# [20] = read-out: Plasminogen Activator Inhibitor-1 (PAI1), SERPINE1 (gene 5054); assay: BSK_BF4T_PAI1: BioMAP Diversity Plus: BF4T Assay for Plasminogen Activator Inhibitor-1 (PAI1) Biomarker Activity (AID 2284273); settings: primary human bronchial epithelial cells with fibroblasts
# Summary of the method: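 Co-culture of human bronchial epithelial cells and dermal fibroblasts exposed to compound for 24 h. PAI-1 measured by ELISA; activity fitted in positive direction versus DMSO. Parallel SRB staining assessed overt cytotoxicity.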
smiles,measurement,setting,value
FC(F)(F)C(F)(F)C(F)(F)C(F)(F)C(F)(F)C(F)(F)CCS,outcome,[1],inactive
same,outcome,[2],inactive
same,AC50,[3],0.0795 µM (active)
same,outcome,[3],inactive
same,outcome,[4],inactive
same,outcome,[5],inactive
same,outcome,[6],inactive
same,outcome,[7],inactive
same,outcome,[8],inactive
same,outcome,[9],inactive
same,AC50,[10],10.9 µM (active)
same,outcome,[10],inactive
same,outcome,[11],inactive
same,outcome,[12],inactive
same,outcome,[13],inactive
same,outcome,[14],inactive
same,outcome,[15],inactive
same,outcome,[16],inactive
same,outcome,[17],inactive
same,outcome,[18],inactive
OCC(F)(F)C(F)(F)C(F)(F)C(F)(F)C(F)(F)C(F)(F)F,outcome,[1],inactive
same,outcome,[2],inactive
same,outcome,[3],inactive
same,outcome,[4],inactive
same,outcome,[5],inactive
same,outcome,[6],inactive
same,outcome,[19],inactive
same,outcome,[7],inactive
same,outcome,[8],inactive
same,outcome,[9],inactive
same,outcome,[10],inactive
same,outcome,[11],inactive
same,outcome,[12],inactive
same,AC50,[13],49.5 µM (active)
same,outcome,[13],inactive
same,AC50,[14],47.9 µM (active)
same,outcome,[14],inactive
same,outcome,[15],inactive
same,outcome,[16],inactive
same,outcome,[18],inactive
O=C(Cl)C(F)(F)C(F)(F)C(F)(F)C(F)(F)C(F)(F)C(F)(F)C(F)(F)C(F)(F)F,AC50,[1],30 µM (active)
same,outcome,[1],inactive
same,AC50,[2],23 µM (active)
same,outcome,[2],inactive
same,AC50,[3],30 µM (active)
same,outcome,[3],inactive
same,AC50,[4],55.1 µM (active) and 33.8 µM (active) and 45.9 µM (active)
same,AC50,[5],41.7 µM (active) and 39.5 µM (active) and 45.8 µM (active)
same,AC50,[6],45.5 µM (active)
same,outcome,[6],inactive
same,outcome,[7],inactive
same,outcome,[8],inactive
same,outcome,[9],inactive
same,AC50,[10],45.4 µM (active) and 45.6 µM (active) and 56.8 µM (active)
same,outcome,[11],inactive
same,AC50,[12],44.5 µM (active) and 46.1 µM (active) and 44.3 µM (active)
same,AC50,[13],26 µM (active) and 21.7 µM (active) and 20.3 µM (active)
same,outcome,[14],inactive
same,outcome,[15],inactive
same,AC50,[16],55.2 µM (active)
same,outcome,[16],inactive
same,AC50,[18],28 µM (active) and 22.9 µM (active) and 20.9 µM (active)
N=C(N)C(F)(F)C(F)(F)C(F)(F)C(F)(F)C(F)(F)C(F)(F)C(F)(F)F,outcome,[1],inactive
same,outcome,[2],inactive
same,outcome,[3],inactive
same,outcome,[4],inactive
same,AC50,[5],38.9 µM (active)
same,outcome,[5],inactive
same,outcome,[6],inactive
same,outcome,[19],inactive
same,outcome,[7],inactive
same,outcome,[8],inactive
same,outcome,[9],inactive
same,outcome,[10],inactive
same,outcome,[11],inactive
same,outcome,[12],inactive
same,outcome,[13],inactive
same,outcome,[14],inactive
same,outcome,[15],inactive
same,outcome,[16],inactive
same,outcome,[18],inactive
same,outcome,[20],inactive
CC(C)(C)C(=O)CC(=O)C(F)(F)C(F)(F)C(F)(F)F,outcome,[1],inactive
same,AC50,[2],44.2 µM (active)
same,outcome,[2],inactive
same,outcome,[3],inactive
same,outcome,[4],inactive
same,outcome,[5],inactive
same,AC50,[6],49.9 µM (active)
same,outcome,[6],inactive
same,outcome,[7],inactive
same,outcome,[8],inactive
same,outcome,[9],inactive
same,outcome,[10],inactive
same,outcome,[11],inactive
same,outcome,[12],inactive
same,outcome,[13],inactive
same,outcome,[14],inactive
same,outcome,[15],inactive
same,outcome,[16],inactive
same,outcome,[18],inactive
